Screens from PubChem BioAssay.
In the library only some 5.7% were active in any assay of this set; here they are far more common.
DAX1 inh-1 – DAX1 (NR0B1) inhibitors, primary screen, cell-based, HEK293, Gal4-DAX1, luciferase luminescence; Nuclear receptor subfamily 0 group B member 1 (Homo sapiens), P51843; actives 0.99% (n = 340,000); inhibition, % at 6.75 µM; AID 504766, 2011; HEK293 Gal4-DAX1 luciferase reporter;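 active means inhibition above the mean over all tested compounds plus 3 SD, cut at about 4.2% in these data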;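 further: 0% = DAX1-transfected cells with DMSO and 100% = empty-vector control cells with DMSO; inhibition shows as a rise in luminescence from relieved DAX1 repression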
Target sequence (P51843 207-470 limits assumed): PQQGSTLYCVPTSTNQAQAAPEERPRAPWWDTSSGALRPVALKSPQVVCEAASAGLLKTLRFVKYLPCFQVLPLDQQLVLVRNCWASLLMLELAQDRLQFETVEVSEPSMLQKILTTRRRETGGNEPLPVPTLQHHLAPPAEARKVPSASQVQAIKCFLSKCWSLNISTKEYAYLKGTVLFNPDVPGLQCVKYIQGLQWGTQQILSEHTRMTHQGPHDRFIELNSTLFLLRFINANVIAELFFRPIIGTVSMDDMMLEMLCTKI
DAX1 inh-2 – DAX1 (NR0B1) inhibitors on StAR promoter, primary screen, cell-based, luminescence, SF-1 (NR5A1), full-length DAX-1 | HEK293T StAR-luciferase reporter, SF-1/DAX-1 repression relief | inhibition, % at 6.8 µM | actives 1.1% (n = 370,000) | AID 652010, 2013;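 active means inhibition above the mean over all tested compounds plus 3 SD, cut at about 3.6% in these data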;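 further: 0% = DAX-1 cells with DMSO and 100% = cells lacking DAX-1 with DMSO; higher inhibition means more luminescence from relief of DAX-1 repression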
AHR act – AHR activators, primary screen, cell-based, luminescence, luciferase reporter, human. AID 2796, 2010. Aryl hydrocarbon receptor (Homo sapiens), P35869. AHR-responsive luciferase reporter cells. actives 2.5% (n = 320,000). activation, % at 5 µM; in the data active means activation above about 47%;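 further: 0% = vehicle wells and 100% = reference agonist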
hcDAF12 agonist – H. contortus DAF-12 nuclear receptor activators, primary screen, cell-based, luminescence, HEK293, lit1-tk-luc reporter | HEK293 hcDAF-12 lit1-tk-luc reporter; 0% DMSO, 100% Δ7-dafachronic acid | activation, % at 6.8 µM | actives 1.4% (n = 370,000);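 active means activation above the mean of all tested compounds plus 3 SD, cut at about 5.5% in these data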;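 further: 100% = response to 3 µM Δ7-dafachronic acid high control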
ssDAF12 agonist – S. stercoralis DAF-12 nuclear receptor activators, primary screen, cell-based, luminescence, HEK293, GRIP1 co-expression, lit1-tk-luc | HEK293 ssDAF-12/GRIP1 lit1-tk-luc reporter; % of 3 µM dafachronic acid response | actives 1% (n = 370,000) | activation, % at 6.8 µM;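 active means activation above the mean over all tested compounds plus 3 SD, cut at about 0.9% in these data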;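 further: 0% = DMSO-only wells and 100% = 3 µM delta7-dafachronic acid wells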
hgDAF-12 ag – H. glycines DAF-12 receptor agonists, primary screen, cell-based, luminescence, HEK293, GAL4 fusion, UAS-luciferase; HEK293 GAL4-hgDAF12 UAS-luciferase reporter, agonist luminescence; normalized to butyrate control; activation, % at 6.8 µM; actives 1.8% (n = 370,000); AID 687014, 2013;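 active means activation above a cutoff set at the mean of all screened compounds plus 3 SD, cut at about 10% in these data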;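 further: 0% = DMSO wells and 100% = sodium butyrate wells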
* marks the source's active call; other numbers are inactive results; · = not tested or not shown.

SMILES	DAX1 inh-1	DAX1 inh-2	AHR act	hcDAF12 agonist	ssDAF12 agonist	hgDAF-12 ag
Cc1cc(C)c(C)c(S(=O)(=O)Nc2ccccc2C(=O)O)c1C	4.9*	0	2	1	-1	-2
COCCn1c(-c2ccc(SC)cc2)nc2c1c(=O)[nH]c(=O)n2CC(C)C	1	0	3	0	-1	4
CSc1nnc(CCNC(=O)OC(C)(C)C)o1	4.5*	0	0	-1	-1	0
Cn1c(-c2ccccc2)nc2cnccc21	0	0	3	-1	0	2
C=CCc1cccc(/C=N/NC(=O)c2ccccc2OC)c1O	-1	-1	77*	0	-2	4
CC(=O)c1ccc(Sc2ccc(C(C)=O)cc2)cc1	0	1	17	4	-1	4
CCOc1ccc(Nc2ccc([N+](=O)[O-])c3nonc23)cc1	1	1	17	0	0	3
O=[N+]([O-])c1ccc(Cl)c(S(=O)(=O)Nc2cccc(S(=O)(=O)NC3=NCCC3)c2)c1	0	-2	52*	1	0	-4
C(=N\Nc1ncnc2sc3c(c12)CCC3)/c1cccs1	0	1	56*	2	-1	0
O=C(NN1C(=O)C2C(C1=O)C1C=CC2C12CC2)c1cccc(Cl)c1 (configuration not stated)	5.0*	0	0	-1	-1	-2
O=C(O)CCNc1ccc(NCCC(=O)O)c2c1C(=O)c1ccccc1C2=O	-2	0	15	0	-1	0
CS(=O)(=O)N1CCN(c2ncnc3c2cnn3-c2ccccc2)CC1	0	0	2	1	-2	1
c1ccc(-c2nc(-c3cccnc3)n[nH]2)cc1	·	0	65*	1	-1	7
CN(C)CCNc1oc(-c2cccc(Cl)c2)nc1C#N	2	0	78*	-1	-1	1
O=C1C=C(c2ccccc2)CC(c2ccc(F)cc2)C1 (configuration not stated)	0	0	2	-2	-2	0
Cc1ccc(C2=NS(=O)(=O)N(C)C(C(=O)Nc3ccc4c(c3)OCO4)=C2)cc1	2	-1	53*	2	0	10
COc1ccccc1-n1cc(-c2ccc(Cl)cc2)[nH]c1=O	0	0	33	6.4*	-1	-1
COC(=O)N1C[C@H](O)[C@H](O)C[C@@H]1c1ccccc1Br	·	-1	·	3	0	-1
Cc1nc2cc(N3CCCCC3)c(NC(=O)c3cccnc3)cc2c(=O)n1Cc1ccccc1	-2	-2	49*	-1	-1	-4
Cc1cc2nc(-c3ccc[nH]c3=O)n(Cc3ccc(F)cc3)c2cc1C	1	0	2	0	-1	1
NC(=O)CNC(=O)c1ccc(Cl)cc1	5.6*	0	1	-2	-1	-2
COc1cccc(-n2nnc3c(=O)n(CC(=O)N4CCC(Cc5ccccc5)CC4)cnc32)c1	-1	-1	0	5	1.2*	6
Cc1cccnc1NC(=O)Nc1cccc(C(F)(F)F)c1	1	0	4	0	-1	1
Cc1cccc(NC(=O)c2n[nH]c([N+](=O)[O-])c2Br)c1C	0	3.6*	9	3	1	11*
Nc1c(C(=O)Nc2nccs2)sc2nc(-c3cccs3)cc(C(F)(F)F)c12	0	0	65*	5	0	2
SMILES	DAX1 inh-1	DAX1 inh-2	AHR act	hcDAF12 agonist	ssDAF12 agonist	hgDAF-12 ag
Cc1ccccc1Nc1nn2c(=O)c3ccccc3nc2s1	0	0	28	0	-1	1
Cc1ccccc1CSCCNC(=O)COc1ccc(Cl)cc1	6.6*	-1	-1	-1	-1	2
CC(=O)Nc1ccc(S(=O)(=O)NCCS(=O)(=O)N2CCN(c3ccccc3)CC2)cc1	-1	-1	-1	-3	-2	-1
O=C(Nc1ccc(CN2CCOCC2)cc1)c1cc2ccccc2o1	-1	3.6*	0	6	0	8
O=C(N/N=C\c1cc2c(cc1[N+](=O)[O-])OCO2)c1cccs1	3	2	·	0	0	2
Cc1ccc(CONC(=O)c2ccc(Cl)cc2)cc1	1	1	73*	1	-1	6
O=C(CNC(=O)c1ccccc1)OCC(=O)c1c[nH]c2ccccc12	0	0	21	5	0	2
COc1cc(OC)cc(C(=O)NNc2nc3cc4c(cc3s2)OCO4)c1	0	1	21	4	-1	7
CCOc1ccc2nc(NC(=O)CSc3ccccc3)sc2c1	1	0	11	-1	-1	2
COCC(=O)N(C)C[C@H]1Oc2ncc(C#C[C@H](C)O)cc2C(=O)N([C@@H](C)CO)C[C@H]1C	1	2	·	0	0	2
COC(=O)c1[nH]c2ccc(F)cc2c1NC(=O)C1=COCCO1	-1	1	23	-1	-1	1
CCOc1ncccc1C(=O)Nc1ccccc1F	2	1	-1	-1	-1	-3
O=C(Cc1c[nH]c2ccccc12)N1CCc2ccccc21	1	0	75*	3	0	8
CCOc1cc(C(=O)NCCCn2ccnc2)cc(OCC)c1OCC	1	0	50*	5	-1	-1
CCOC(=O)N1CCc2cc(OC)c(OC)c3c2c1cc1cc(OC)c(OC)cc13	-3	-6	·	-3	-1	-4
CC(=O)C(C(c1ccccc1)c1c[nH]c2ccccc12)[N+](=O)[O-] (configuration not stated)	2	-1	9	1	-1	0
O=C(Nc1ccc(F)cc1)C1CCCN(c2cnccn2)C1 (configuration not stated)	0	0	9	-3	0	1
Cc1ccc2ncnc(Nc3ccc(C)c(C)c3)c2c1	-2	-1	50*	-1	-2	5
CCn1c2ccccc2c2nnc(SCc3ccccc3)nc21	-1	0	63*	5	0	0
